TDP-43 yeast inh: inhibitors of TDP-43 toxicity in yeast. TDP-43 expressing yeast growth rescue, BacTiter-Glo, 24 h. Potency, µM (top dose mostly 46.1 µM), inactives show at the highest dose growth rescue (activation), actives largely listed as activators. 410,000 tested, 1.8% active; further: % of control where 0% means no effect; nearly all actives have a fitted effect of over 50% in size
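Readout is BacTiter-Glo luminescence of cell growth, so inhibitors register as activators. TDP-43-expressing yeast at OD600=0.02 in galactose medium, after raffinose pregrowth to mid-log, were incubated with compound for 24 hr at 30 deg C.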
Mito fusion yeast: mitochondrial division inhibition or fusion activation; Potency, µM (highest dose often 46.1 µM), without a hit: top-dose growth rescue (activation), hits mostly activators; S. cerevisiae fusion-defective mutant growth rescue, CellTiterGlo 48 h; AID 485298; 320,000 tested, 0.23% active; further: % of control where 0% means no effect; nearly all actives have a fitted effect of over 45% in size
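Luminescent cell viability in 1536-well qHTS format served as the measure of rescued growth in ts fusion-mutant S. cerevisiae cultured on non-fermentable YPEG for 48 hours at 37C.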
FUS yeast rescue: suppressors of FUS proteinopathy in yeast. AID 1347120. Potency, µM (titrated, usually from 76.6 µM), actives largely listed as activators. 390,000 tested, 0.24% active. S. cerevisiae FUS-expressing, growth rescue, OD600, 24 h;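 further: plate controls were DMSO vehicle for no effect and reference control for full effect; nearly all actives have a fitted effect of over 55% in size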
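Restored growth of FUS-toxic S. cerevisiae, read as 600 nm absorbance after 24 h at 30C in galactose medium (starting OD 0.005). Controls CP55940 and DMSO.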
aSyn rescue: alpha-synuclein toxicity inhibition in yeast | Yeast expressing alpha-synuclein, growth rescue, BacTiter-Glo, 24 h | Potency, µM (highest dose often 46.1 µM), inactives show top-dose growth rescue (activation), hits mostly activators | 370,000 tested, 0.14% active; further: % of control where 0% means no effect; nearly all actives have a fitted effect of over 65% in size
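Screening used galactose-induced yeast with toxic alpha-synuclein levels, exposed to compound for 24 hr at 30 deg C. Cell growth, read with BacTiter-Glo luminescence, gave the measured signal.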
Abeta yeast res: compounds reversing amyloid beta toxicity in yeast; 410,000 tested, 0.063% active; Potency, µM (titrated, usually from 46.1 µM), hits mostly activators; yeast expressing A-beta42, growth rescue, OD600, 48 h; response scale: 0% DMSO, 100% iron-clioquinol control; AID 1347071; further: nearly all actives have a fitted effect of over 55% in size
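Yeast A-beta toxicity model in growth medium with pinned compounds, 48 h at 30 C; growth read as absorbance at 600 nm. Normalized to FeCl3/clioquinol equimolar mix (positive) and DMSO (negative).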
Active calls of the source: *; i = inactive; ? = inconclusive; nt = no result given; ! = a repeat was not active; [ ] = remark or other dose. The list is not random: actives were taken first. Their share in the collection is about 2.2%. The call rests on the fitted dose curve; in most records, active means well fitted curve in the direction sought with a large enough effect; inconclusive means small, poorly fitted or top-dose-only effect, or another doubt; inactive means no such curve, though single readings can be large; an effect the other way counts as inactive or inconclusive. Potency means the concentration at half of the fitted maximal effect.

SMILES	TDP-43 yeast inh	Mito fusion yeast	FUS yeast rescue	aSyn rescue	Abeta yeast res
COc1ccc(C(=O)OC2=C(C(=O)c3ccccc3)N(C)S(=O)(=O)c3ccccc32)cc1OC	2%	nt	i	nt	i
c1ccc(-c2ccc(CNc3nc(-c4ccccn4)nnc3-c3ccccc3)cc2)cc1	nt	nt	20µM*	nt	nt
Cc1ccc(Cl)cc1-n1ncc2c(NCCCc3ccccc3)ncnc21	?	nt	i	nt	i
CCCCC1CCC(C(=O)N2CC(=O)Nc3ccc(Cl)cc3C2c2ccc(F)cc2)CC1 (stereo unspecified)	12%	nt	i	nt	?
COc1ccc(C)cc1NC(=O)CN1C(=O)CCc2cc(S(=O)(=O)N3CCOCC3)ccc21	22%	nt	i	nt	i
CCc1nc(-c2cc(S(=O)(=O)N3CCN(c4ccccc4)CC3)ccc2OC)no1	0%[9.22 µM]	nt	i	nt	i
Cc1ccc(S(=O)(=O)N2CCSC2)cc1C	-11%	0%	0.89µM*	1%	i
Cc1ccccc1CSc1nnc(-c2cccs2)n1Cc1ccco1	11%	6%	i	7%	i
COc1ccc(CCC(=O)NCc2nc3cccnc3n2Cc2ccc(OC)cc2)cc1	2%	nt	i	nt	i
CCCS(=O)(=O)N1CCC(C(=O)NCCOC)CC1	-23%	nt	i	3%	i
CCCC(=O)NC1=C(Cl)C(=O)c2ccccc2C1=O	-91%	nt	nt	-83%	i
O=S(=O)(NCc1ccco1)c1cnc(Cl)c(Br)c1	14µM*	9%	nt	?	i
Cn1c(SCCOc2ccccc2)nnc1-c1ccc(NC(=O)CCc2ccccc2)cc1	nt	nt	nt	-6%	nt
O=[N+]([O-])c1nn(-c2ccc(Cl)cc2)n(O)c1=NCc1ccncc1	11µM*	1%	i	1%	i
COc1cc(C(=O)NC(=S)Nc2ccccc2N2CCOCC2)cc(OC)c1OC	-24%	2%	i	-13%	i
COc1cc(NC(=O)c2csc(N)n2)cc(C(=O)Nc2cccc(C(F)(F)F)c2)c1	32µM*	-42%	?	0%	i
O=C1CCC(=O)N1c1ccc(NCc2ccccc2Cl)c([N+](=O)[O-])c1	22µM*	6%	i	7%	i
CCCN(CCC)CCCNC(=O)c1cc2c(=O)n(C)c3ccccc3c2s1	-7%	nt	i	nt	i
CCOC(=O)c1cc(-c2ccccc2)n(CC(=O)Nc2cc(Cl)c(OC)cc2OC)c1C	-8%	nt	i	nt	i
C=CCN1C[C@@H](COCc2ccccc2)Oc2cccc(F)c2S1(=O)=O	nt	nt	i	nt	nt
Cc1ccccc1OCC(=O)NCC(=O)OCc1cccc2ccccc12	nt	nt	nt	3%	nt
CC(C)C[C@H]1COc2cc(Br)ccc2S(=O)(=O)N1Cc1cn(CCC2OCCO2)nn1	nt	nt	i	nt	nt
CCCC[C@@]1(C2CCCC2)Cc2cc(OCC(=O)O)c(Cl)c(Cl)c2C1=O	13%	21µM*!	i	-48%	i
CCCCc1cc(=O)oc2cc(C)c(CN3CCCC3)c(O)c12	-16%	-1%	?	7%	i
CCC(C)(O)c1[nH]c2ccc(C(F)(F)F)cc2c1C (stereo unspecified)	18µM*	-6%	i	0%	14µM*
SMILES	TDP-43 yeast inh	Mito fusion yeast	FUS yeast rescue	aSyn rescue	Abeta yeast res
COc1ccccc1Cc1c(-c2ccc(Cl)cc2)nc2c(C)cc(Br)cn12	25µM*	nt	?	-10%	i
CCOC(=O)[C@@H]1[C@H]2COc3cc(OC)ccc3[C@@H]2N2C(=O)N(c3ccc(Cl)cc3)C(=O)[C@]12C	7%	nt	28µM*	-4%	i
Cc1ccc(C2CCN(C(=O)Nc3ccccc3)C2)cc1 (stereo unspecified)	10µM*	-1%	i	7%	i
O=[N+]([O-])c1ccccc1CNc1ccc(F)c(Cl)c1	18µM*	26%	i	-11%	i
Nc1ccc2oc(CCc3ccccc3)nc2c1	18µM*	12%	i	-1%	i
COc1ccccc1CNC(=O)CCC(=O)N1CC2CCCN2c2ccccc21 (stereo unspecified)	6%	nt	i	nt	i
CCN(C(=O)C(=O)c1c(C)[nH]c2ccccc12)c1ccccc1	nt	nt	nt	0%	nt
Cc1ccc(S(=O)(=O)N2CCN(C(=O)COC(=O)CCOc3cc(C)ccc3C)CC2)c(C)c1	1%	nt	nt	10%	?
N#Cc1c2n(c3c(=O)n(Cc4ccccc4)cnc13)CCCC2	-6%	-3%	i	-2%	i
COc1ccc(CCC(=O)NCc2ccc3c(c2)CCN3C(=O)c2cccc(C)c2)cc1	25µM*	nt	?	nt	i
CCCCC(CC)CNC(=O)c1ccc(Cn2c(=O)[nH]c3cc(OC)c(OC)cc3c2=O)cc1 (stereo unspecified)	2%	nt	i	nt	i
CC(C)(C)c1ccc(C(=O)NCC(c2cccnc2)N2CCc3ccccc3C2)cc1 (stereo unspecified)	22µM*	nt	i	nt	i
N/C(=N\OC(=O)c1cccc2ccccc12)c1ccncc1	20µM*	-6%	i	?	i
COc1ccc(OCC(=O)NCc2ccc3c(c2)CCN3C(=O)c2ccccc2)cc1	25µM*	nt	i	nt	i
Cc1ccc2c(c1)N(S(=O)(=O)c1ccc(CN3C(=O)c4cccnc4C3=O)cc1)CCO2	-9%	11µM*	i	5%	i
CCC(CC)c1nnc(NC(=O)c2c(C)nn(Cc3ccccc3Cl)c2C)s1	?	12%	8.9µM*	7%	i
COC(=O)Cn1ccc2cc(S(=O)(=O)N3CCCCC3)ccc21	5%	2%	i	6%	i
COc1ccc(N2CCN(S(=O)(=O)c3ccc(Br)s3)CC2)cc1	-5%	4.5µM*	i	nt	i
Cc1cc(-n2c(C)cc(C(=S)N3CCOCC3)c2C)ccc1Br	20µM*	29%	nt	-2%	i
CC(C)(C)c1ccc(OCC(=O)NNC(=S)NC(=O)c2ccccc2[N+](=O)[O-])c(Br)c1	18µM*	-10%	i	?	i
Clc1cccc(CNc2ccn3nc(-c4ccc(OCCN5CCOCC5)cc4)cc3n2)c1	0%	nt	i	?	i
COc1cccc(C(O)c2nc(-c3ccc(Cl)cc3)cs2)c1 (stereo unspecified)	13µM*	nt	i	10%	?
CN(C)c1cccc(/C=C2\CC3(OC(=O)c4ccc(F)cc4)CCCN2C3)c1 (stereo unspecified)	nt	nt	i	nt	nt
